Source: PubChem BioAssay (EPA / NIEHS)
Calls of active or inactive are those of the source. The calls were made as follows: active = hit-call score of the fitted dose curve at least 0.9, where 1 is the maximum; inactive = score below 0.9.

What was measured:
[1] = APR_HepG2_CellCycleArrest_1hr: Apredica 1-hour HepG2 Assay for Cell Cycle Arrest (AID 2282666); conditions: high-content imaging, actives raise or lower the signal
In short: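 HepG2 cells exposed for 1 h to 0.39–200 uM compound (0.5% DMSO). Fixed, Hoechst-stained nuclei imaged by ArrayScan; DNA content quantified by Cell Cycle analysis; bidirectional fit against DMSO.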

[2] = APR_HepG2_CellLoss_1hr: Apredica 1-hour HepG2 Assay for Cell Loss (AID 2282668); conditions: high-content imaging;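 also: curves fitted both ways against DMSO so gain or loss of cells counts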
In short: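 HepG2 cells were treated for 1 h with compound at 0.39–200 uM, in duplicate, in 0.5% DMSO. After formaldehyde fixation, Hoechst 33342-stained nuclei were imaged on an ArrayScan to count cells. Data were fitted bidirectionally versus DMSO.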

[3] = APR_HepG2_MicrotubuleCSK_1hr: Apredica 1-hour HepG2 Assay for Microtubule CSK Stabilty (AID 2282669); conditions: HepG2 microtubule cytoskeleton imaging, actives raise or lower the signal
In short: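 HepG2 cells exposed 1 h to 0.39–200 uM compound (0.5% DMSO, duplicates), then formaldehyde-fixed, permeabilized and immunostained for alpha-tubulin with Hoechst nuclei. Imaged by ArrayScan high-content analysis; bidirectional fit versus DMSO.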

[4] = APR_HepG2_p53Act_1hr: Apredica 1-hour HepG2 Assay for p53 Activation (AID 2282671); conditions: high-content imaging, actives raise or lower the signal
In short: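 HepG2 cells treated 1 h with compound at 0.39–200 uM (10 concentrations, duplicate) in 0.5% DMSO. Formaldehyde-fixed, permeabilised cells immunostained for p53 with Hoechst 33342; high-content imaging, bidirectional fit versus DMSO.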

[5] = APR_HepG2_MitoticArrest_1hr: Apredica 1-hour HepG2 Assay for Mitotic Arrest (AID 2282672); conditions: high-content imaging, actives raise or lower the signal
In short: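 HepG2 cells exposed 1 hr to compounds at 0.39–200 uM (0.5% v/v DMSO final), then fixed in 3.7% formaldehyde and immunostained for phospho-histone H3 with Hoechst 33342. Mitotic arrest scored by automated fluorescence imaging, fitted bidirectionally versus DMSO.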

[6] = APR_HepG2_MitoMass_1hr: Apredica 1-hour HepG2 Assay for Mitochondrial Mass (AID 2282674); conditions: high-content imaging, actives raise or lower the signal
In short: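 HepG2 cells dosed 1 hr with 0.39-200 uM compound (0.5% DMSO), duplicate wells. Mitochondria stained with 250 nM MitoTracker Red CMXRos for 30 min before formaldehyde fixation, imaged at 20x by ArrayScan; bidirectional fit versus DMSO.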

[7] = APR_HepG2_MitoMembPot_1hr: Apredica 1-hour HepG2 Assay for Mitochondrial Membrane Potential (AID 2282675); conditions: imaging, actives raise or lower the signal
In short: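 HepG2 cells dosed 1 hour with 0.39–200 uM compound in duplicate, 0.5% DMSO final. MitoTracker Red CMXRos (250 nM, 30 min) loaded before formaldehyde fixation; fluorescence quantified by high-content imaging, bidirectional fitting versus DMSO.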

[8] = APR_HepG2_StressKinase_1hr: Apredica 1-hour HepG2 Assay for Stress Kinase (AID 2282906); conditions: HepG2 stress kinase (phospho-c-Jun) imaging, actives raise or lower the signal
In short: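 HepG2 cells dosed 0.39-200 uM (0.5% DMSO) for 1 h, then formaldehyde-fixed. Stress kinase read by phospho-c-Jun immunofluorescence using high-content imaging; bidirectional fit vs DMSO.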

[9] = APR_HepG2_NuclearSize_24hr: Apredica 24-hour HepG2 Assay for Nuclear Size (AID 2282907); conditions: high-content imaging, actives raise or lower the signal
In short: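 HepG2, 24 hr dosing, 10-pt 0.39–200 uM, duplicates, 0.5% DMSO final; 3.7% formaldehyde fix, 0.5% Triton X-100; Hoechst 33342 nuclear stain; ArrayScan HCS, Cell Cycle analysis → nuclear size; bidirectional fit vs DMSO.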

[10] = APR_HepG2_CellLoss_24hr: Apredica 24-hour HepG2 Assay for Cell Loss (AID 2282908); conditions: high-content imaging;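 as to AC50: fit in both directions so a hit may be cell loss or gain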
In short: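 10-pt dose, 0.39–200 uM, n=2/plate; DMSO 0.5% v/v final as negative control. Fix 3.7% formaldehyde 30 min RT, permeabilize 0.5% Triton X-100, stain Hoechst 33342 2 ug/mL, image 20x. Nuclear count, bidirectional fit vs DMSO.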

[11] = APR_HepG2_MicrotubuleCSK_24hr: Apredica 24-hour HepG2 Assay for Microtubule CSK Stabilty (AID 2282909); conditions: HepG2 microtubule cytoskeleton imaging, actives raise or lower the signal
In short: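 Human liver HepG2, 24 h dosing, 0.39–200 uM ×10 conc, dup, 0.5% DMSO. 3.7% formaldehyde fix, 0.5% Triton perm, anti-alpha-tubulin (1:200)/Cy5 secondary + Hoechst. HCS imaging, 6 fields/well; gain/loss fit vs DMSO.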

[12] = APR_HepG2_MitoticArrest_24hr: Apredica 24-hour HepG2 Assay for Mitotic Arrest (AID 2282910); conditions: high-content imaging, actives raise or lower the signal
In short: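 HepG2 cells, 24 h exposure at 0.39-200 uM (10 concentrations, duplicate, 0.5% DMSO). Fixed, stained for phospho-histone H3 with Hoechst; imaged by high-content microscopy, bidirectional fit versus DMSO.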

[13] = APR_HepG2_MitoMembPot_24hr: Apredica 24-hour HepG2 Assay for Mitochondrial Membrane Potential (AID 2282911); conditions: imaging, actives raise or lower the signal
In short: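 HepG2 cells exposed 24 h to 0.39–200 uM compounds in duplicate, 0.5% v/v DMSO final. MitoTracker Red CMXRos 250 nM loaded 30 min before formaldehyde fixation; high-content imaging at 20x, bidirectional fit versus DMSO.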

[14] = APR_HepG2_MitoMass_24hr: Apredica 24-hour HepG2 Assay for Mitochondrial Mass (AID 2282912); conditions: high-content imaging, actives raise or lower the signal
In short: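 Mitochondrial mass is read as MitoTracker Red fluorescence intensity from automated imaging, with bidirectional curve fitting relative to DMSO. HepG2 cells received compound (0.39–200 uM, 0.5% DMSO final) for 24 hr and were dye-loaded (250 nM, 30 min) before formaldehyde fixation.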

[15] = APR_HepG2_p53Act_24hr: Apredica 24-hour HepG2 Assay for p53 Activation (AID 2282913); conditions: high-content imaging, actives raise or lower the signal;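 also: p53 protein immunofluorescence averaged per cell in HepG2 with Hoechst nuclei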
In short: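 HepG2 cells exposed 24 h to compounds at 0.39–200 uM in duplicate, 0.5% v/v DMSO final; fixed, permeabilized, stained with anti-p53 antibody and Hoechst 33342; fluorescence imaging; bidirectional curve fit versus DMSO.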

[16] = APR_HepG2_CellCycleArrest_72hr: Apredica 72-hour HepG2 Assay for Cell Cycle Arrest (AID 2282914); conditions: high-content imaging, actives raise or lower the signal
In short: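 HepG2 cells exposed 72 h in duplicate to 0.39–200 uM compound, 0.5% DMSO final. Formaldehyde-fixed, Hoechst 33342-stained nuclei imaged at 20x, six fields per well; DNA content per valid cell quantified by cell-cycle image analysis, bidirectional fit versus DMSO.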

[17] = APR_HepG2_CellLoss_72hr: Apredica 72-hour HepG2 Assay for Cell Loss (AID 2282915); conditions: high-content imaging
In short: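 HepG2 cells exposed 72 h to compound at 0.39–200 uM (10 concentrations, duplicate) in 0.5% DMSO. Fixed with 3.7% formaldehyde and Hoechst 33342-stained. Imaged at 20x; nuclear count gives cell number, fitted bidirectionally versus DMSO.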

[18] = APR_HepG2_CellCycleArrest_24hr: Apredica 24-hour HepG2 Assay for Cell Cycle Arrest (AID 2282905); conditions: imaging, actives raise or lower the signal;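 also: cell cycle arrest scored as ratio of 2N to 4N nuclear DNA content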
In short: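 HepG2, 24 hr dosing, 10-pt 0.39–200 uM in duplicate, 0.5% DMSO. Fixed 3.7% formaldehyde, permeabilized 0.5% Triton X-100, Hoechst 33342 2 ug/mL. Imaged 20x; nuclear DNA content quantified; bidirectional fit vs DMSO.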

[19] = APR_HepG2_NuclearSize_1hr: Apredica 1-hour HepG2 Assay for Nuclear Size (AID 2282670); conditions: high-content imaging, actives raise or lower the signal
In short: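 HepG2 cells dosed 1 hr with 0.39–200 uM compound (0.5% DMSO), formaldehyde-fixed, Hoechst 33342-stained and imaged at 20x; nuclear diameter from nuclear stain, fitted bidirectionally against DMSO.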

[20] = APR_HepG2_P-H2AX_1hr: Apredica 1-hour HepG2 Assay for H2AX Phosphorylation (AID 2282673); conditions: high-content imaging, actives raise or lower the signal
In short: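 HepG2 dosed 1 hr at 0.39-200 uM (0.5% DMSO final), duplicate. Fixed in 3.7% formaldehyde, Triton permeabilized, immunostained for phospho-histone H2A.x (1:200) with Hoechst 33342; ArrayScan 20x imaging, bidirectional fit vs DMSO.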

Measured: AC50

CCOP(=S)(OCC)Oc1ccc([N+](=O)[O-])cc1
not listed: [18] | [19] | [20]
inactive: all other assays above

CC[C@H](C)[C@H]1O[C@]2(C=C[C@@H]1C)C[C@@H]1C[C@@H](C/C=C(\C)[C@@H](O[C@H]3C[C@H](OC)[C@@H](O[C@H]4C[C@H](OC)[C@@H](NC)[C@H](C)O4)[C@H](C)O3)[C@@H](C)/C=C/C=C3\CO[C@@H]4[C@H](O)C(C)=C[C@@H](C(=O)O1)[C@]34O)O2
active: [2] 16.5 µM | [4] 26.8 µM | [8] 17.6 µM | [10] 2.55 µM | [11] 12.6 µM | [12] 12.7 µM | [14] 8.64 µM
not listed: [7] | [19] | [20]
inactive: all other assays above

CCCCOC(=O)[C@@H](C)Oc1ccc(Oc2ccc(C#N)cc2F)cc1
active: [17] 99.2 µM
not listed: [3] | [7] | [9] | [18]
inactive: all other assays above

CN1COCN(Cc2cnc(Cl)s2)C1=N[N+](=O)[O-]
not listed: [3]
inactive: all other assays above

Cc1ccn2nc(S(=O)(=O)Nc3c(F)cccc3F)nc2n1
not listed: [4] | [6] | [15] | [19]
inactive: all other assays above

CSc1nc(NC(C)C)nc(NC(C)C)n1
not listed: [7] | [9] | [19]
inactive: all other assays above

CN(C)[C@@H]1C(=O)C(C(N)=O)=C(O)[C@@]2(O)C(=O)C3=C(O)c4c(O)cccc4[C@@](C)(O)[C@H]3[C@H](O)[C@@H]12
not listed: [4] | [7] | [15] | [18] | [19]
inactive: all other assays above

CC(COc1ccc(Oc2ccccc2)cc1)Oc1ccccn1 (stereo not given)
active: [7] 66.9 µM | [13] 65.7 µM | [16] 87 µM | [17] 49.2 µM
not listed: [6] | [18]
inactive: all other assays above
